Data from the supplement of paper PMC11732987, “Enantioselective OTUD7B fragment discovery through chemoproteomics screening and high-throughput optimisation” (Communications Chemistry, 2025).

Assays:
Test in all cases: log2 ratio of Biotin-Ahx-Ub-VS probe labelling (fragment/DMSO); higher = less target engagement (more negative = stronger competition), active = hit call of the paper (q ≤ 0.05, log2 ratio ≤ -1)
Conditions in all cases: compound concentration: 200 uM; treatment time: 3 h
[1] = target: USP34 (UniProt Q70CQ2)
USP34, sequence (Q70CQ2 whole entry, the tested form may be a part): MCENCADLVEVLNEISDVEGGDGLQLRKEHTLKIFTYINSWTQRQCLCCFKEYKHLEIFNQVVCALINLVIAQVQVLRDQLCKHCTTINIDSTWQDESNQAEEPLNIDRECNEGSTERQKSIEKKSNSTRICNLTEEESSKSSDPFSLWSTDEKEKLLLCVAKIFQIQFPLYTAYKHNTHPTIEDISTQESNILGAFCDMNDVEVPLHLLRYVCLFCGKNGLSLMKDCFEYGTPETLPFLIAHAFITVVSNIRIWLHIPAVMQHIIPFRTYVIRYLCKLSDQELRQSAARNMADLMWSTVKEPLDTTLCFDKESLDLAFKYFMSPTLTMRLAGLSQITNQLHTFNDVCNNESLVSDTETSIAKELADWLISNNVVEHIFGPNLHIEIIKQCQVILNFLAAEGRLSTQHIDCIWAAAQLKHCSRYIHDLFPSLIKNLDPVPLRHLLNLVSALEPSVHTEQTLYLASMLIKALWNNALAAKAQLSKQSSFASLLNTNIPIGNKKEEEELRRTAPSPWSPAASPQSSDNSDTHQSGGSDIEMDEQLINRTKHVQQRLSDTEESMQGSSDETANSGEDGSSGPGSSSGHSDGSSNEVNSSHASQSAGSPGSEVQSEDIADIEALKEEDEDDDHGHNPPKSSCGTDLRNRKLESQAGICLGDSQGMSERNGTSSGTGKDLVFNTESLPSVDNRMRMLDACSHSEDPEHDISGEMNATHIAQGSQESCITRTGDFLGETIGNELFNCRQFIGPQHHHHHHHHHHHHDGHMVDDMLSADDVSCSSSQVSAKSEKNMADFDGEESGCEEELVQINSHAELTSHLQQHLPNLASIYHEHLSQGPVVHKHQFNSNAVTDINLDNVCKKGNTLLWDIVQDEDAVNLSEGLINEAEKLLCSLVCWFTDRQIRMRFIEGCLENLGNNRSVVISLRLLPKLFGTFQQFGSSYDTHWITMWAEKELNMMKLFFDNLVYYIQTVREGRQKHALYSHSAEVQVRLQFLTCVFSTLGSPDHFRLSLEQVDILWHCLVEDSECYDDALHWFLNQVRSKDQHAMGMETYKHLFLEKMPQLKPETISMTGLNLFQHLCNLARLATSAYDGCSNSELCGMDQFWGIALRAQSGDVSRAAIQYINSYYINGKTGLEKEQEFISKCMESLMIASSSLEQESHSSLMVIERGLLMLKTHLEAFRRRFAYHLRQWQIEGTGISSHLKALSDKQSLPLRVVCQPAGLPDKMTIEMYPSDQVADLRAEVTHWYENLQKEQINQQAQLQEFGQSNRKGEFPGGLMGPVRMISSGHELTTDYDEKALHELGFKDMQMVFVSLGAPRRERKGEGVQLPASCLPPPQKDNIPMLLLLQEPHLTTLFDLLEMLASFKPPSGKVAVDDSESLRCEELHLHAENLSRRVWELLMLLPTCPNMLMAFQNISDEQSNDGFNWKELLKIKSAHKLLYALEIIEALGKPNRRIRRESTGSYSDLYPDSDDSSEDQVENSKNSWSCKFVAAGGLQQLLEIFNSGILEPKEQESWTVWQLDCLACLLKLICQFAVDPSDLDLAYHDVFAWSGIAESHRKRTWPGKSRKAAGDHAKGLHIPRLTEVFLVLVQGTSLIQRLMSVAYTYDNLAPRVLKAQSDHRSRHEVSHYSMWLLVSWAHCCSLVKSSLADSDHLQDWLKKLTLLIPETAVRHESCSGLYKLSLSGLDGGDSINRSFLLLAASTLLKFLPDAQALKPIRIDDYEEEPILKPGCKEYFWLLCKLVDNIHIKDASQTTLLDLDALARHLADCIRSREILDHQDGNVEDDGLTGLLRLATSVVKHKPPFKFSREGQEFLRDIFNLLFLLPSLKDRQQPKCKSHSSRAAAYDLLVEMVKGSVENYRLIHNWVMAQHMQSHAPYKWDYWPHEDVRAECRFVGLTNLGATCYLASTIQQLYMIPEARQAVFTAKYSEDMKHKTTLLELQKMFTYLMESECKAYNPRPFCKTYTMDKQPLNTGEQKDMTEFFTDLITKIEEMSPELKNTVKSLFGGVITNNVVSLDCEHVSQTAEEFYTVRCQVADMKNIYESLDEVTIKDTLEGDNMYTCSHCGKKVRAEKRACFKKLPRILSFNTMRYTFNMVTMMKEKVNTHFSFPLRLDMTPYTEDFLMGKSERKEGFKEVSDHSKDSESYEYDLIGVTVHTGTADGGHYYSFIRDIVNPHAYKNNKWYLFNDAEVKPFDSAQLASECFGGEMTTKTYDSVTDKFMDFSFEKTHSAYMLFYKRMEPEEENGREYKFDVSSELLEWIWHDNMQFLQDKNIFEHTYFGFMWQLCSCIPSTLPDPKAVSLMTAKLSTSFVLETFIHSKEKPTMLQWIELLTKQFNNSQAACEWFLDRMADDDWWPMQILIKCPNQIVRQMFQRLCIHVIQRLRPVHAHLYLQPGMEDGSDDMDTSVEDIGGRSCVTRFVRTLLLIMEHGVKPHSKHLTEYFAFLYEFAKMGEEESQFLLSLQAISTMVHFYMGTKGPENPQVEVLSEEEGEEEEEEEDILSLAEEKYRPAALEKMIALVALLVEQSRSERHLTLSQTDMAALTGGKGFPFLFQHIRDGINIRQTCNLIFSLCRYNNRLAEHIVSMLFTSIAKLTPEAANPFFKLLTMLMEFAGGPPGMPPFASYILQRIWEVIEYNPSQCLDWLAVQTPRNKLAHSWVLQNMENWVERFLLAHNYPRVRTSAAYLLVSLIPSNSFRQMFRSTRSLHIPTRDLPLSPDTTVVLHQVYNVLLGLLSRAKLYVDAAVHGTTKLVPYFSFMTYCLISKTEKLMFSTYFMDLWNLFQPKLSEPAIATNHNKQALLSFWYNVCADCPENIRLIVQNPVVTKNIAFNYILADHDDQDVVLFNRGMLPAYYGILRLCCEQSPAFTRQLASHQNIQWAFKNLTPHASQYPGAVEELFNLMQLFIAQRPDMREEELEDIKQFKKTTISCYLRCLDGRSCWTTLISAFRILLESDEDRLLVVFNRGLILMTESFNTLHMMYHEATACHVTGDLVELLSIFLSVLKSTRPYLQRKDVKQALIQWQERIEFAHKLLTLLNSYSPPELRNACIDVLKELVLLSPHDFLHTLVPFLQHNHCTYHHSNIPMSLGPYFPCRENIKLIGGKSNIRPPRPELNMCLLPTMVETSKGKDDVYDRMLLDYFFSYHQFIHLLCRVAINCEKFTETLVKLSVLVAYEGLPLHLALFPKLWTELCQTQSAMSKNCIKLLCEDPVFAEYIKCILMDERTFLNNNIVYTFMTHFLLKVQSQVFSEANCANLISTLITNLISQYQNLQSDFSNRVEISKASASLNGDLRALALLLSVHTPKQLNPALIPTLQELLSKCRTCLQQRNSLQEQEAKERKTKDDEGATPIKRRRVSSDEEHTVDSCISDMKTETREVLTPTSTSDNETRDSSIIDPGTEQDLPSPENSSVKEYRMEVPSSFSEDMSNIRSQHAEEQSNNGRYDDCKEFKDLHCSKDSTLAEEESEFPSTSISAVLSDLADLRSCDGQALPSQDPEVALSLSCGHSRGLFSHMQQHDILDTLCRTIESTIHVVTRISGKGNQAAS
Outline: (§1)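 HEK293T lysate, 495 µg per sample in Tris/CHAPS/IGEPAL buffer with protease inhibitors, was treated in triplicate with fragment at 200 µM or vehicle for 3 h and then with Biotin-Ahx-Ub-VS at 0.5 µM final for 1 h. Labelled DUBs were NeutrAvidin-enriched, digested with LysC and trypsin, and run by diaPASEF LC-MS/MS. Spectronaut label-free quantities were global-median-normalised, and values are average log2 fragment/vehicle ratios by unpaired t-test on proteins with ≥2 unique peptides.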

[2] = target: T1, USP36 (UniProt Q9P275)
T1 sequence (whole entry): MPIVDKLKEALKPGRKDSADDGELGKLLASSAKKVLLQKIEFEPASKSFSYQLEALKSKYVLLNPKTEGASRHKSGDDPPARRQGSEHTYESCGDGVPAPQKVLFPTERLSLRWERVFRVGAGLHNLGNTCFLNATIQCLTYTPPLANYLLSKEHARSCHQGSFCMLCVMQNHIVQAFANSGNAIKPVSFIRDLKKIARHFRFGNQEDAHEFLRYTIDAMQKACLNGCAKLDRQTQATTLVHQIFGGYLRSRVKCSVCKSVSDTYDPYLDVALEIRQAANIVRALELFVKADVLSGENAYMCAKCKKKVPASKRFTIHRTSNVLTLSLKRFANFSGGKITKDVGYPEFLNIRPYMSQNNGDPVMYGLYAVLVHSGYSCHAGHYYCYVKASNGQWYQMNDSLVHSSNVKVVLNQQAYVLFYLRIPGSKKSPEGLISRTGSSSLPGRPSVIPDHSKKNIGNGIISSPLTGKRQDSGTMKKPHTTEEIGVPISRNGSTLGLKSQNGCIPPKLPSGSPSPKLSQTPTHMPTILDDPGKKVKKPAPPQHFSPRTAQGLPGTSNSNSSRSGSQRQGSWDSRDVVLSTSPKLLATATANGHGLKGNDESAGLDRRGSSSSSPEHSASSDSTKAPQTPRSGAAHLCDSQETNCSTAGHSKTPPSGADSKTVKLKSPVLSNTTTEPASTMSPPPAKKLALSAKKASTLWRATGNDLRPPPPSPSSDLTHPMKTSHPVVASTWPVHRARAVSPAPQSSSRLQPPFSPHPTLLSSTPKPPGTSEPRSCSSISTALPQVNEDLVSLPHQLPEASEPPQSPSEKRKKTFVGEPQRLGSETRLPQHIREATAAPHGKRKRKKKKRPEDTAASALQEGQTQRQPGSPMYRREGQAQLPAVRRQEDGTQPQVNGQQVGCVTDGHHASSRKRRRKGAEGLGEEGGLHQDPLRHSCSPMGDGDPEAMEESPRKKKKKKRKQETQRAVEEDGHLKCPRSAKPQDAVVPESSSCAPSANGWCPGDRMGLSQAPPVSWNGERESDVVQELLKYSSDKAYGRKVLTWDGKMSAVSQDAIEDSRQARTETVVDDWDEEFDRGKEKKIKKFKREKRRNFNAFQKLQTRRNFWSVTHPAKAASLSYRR
Outline: as §1

[3] = target: T2, USP38 (UniProt Q8NB14)
T2 sequence (whole entry): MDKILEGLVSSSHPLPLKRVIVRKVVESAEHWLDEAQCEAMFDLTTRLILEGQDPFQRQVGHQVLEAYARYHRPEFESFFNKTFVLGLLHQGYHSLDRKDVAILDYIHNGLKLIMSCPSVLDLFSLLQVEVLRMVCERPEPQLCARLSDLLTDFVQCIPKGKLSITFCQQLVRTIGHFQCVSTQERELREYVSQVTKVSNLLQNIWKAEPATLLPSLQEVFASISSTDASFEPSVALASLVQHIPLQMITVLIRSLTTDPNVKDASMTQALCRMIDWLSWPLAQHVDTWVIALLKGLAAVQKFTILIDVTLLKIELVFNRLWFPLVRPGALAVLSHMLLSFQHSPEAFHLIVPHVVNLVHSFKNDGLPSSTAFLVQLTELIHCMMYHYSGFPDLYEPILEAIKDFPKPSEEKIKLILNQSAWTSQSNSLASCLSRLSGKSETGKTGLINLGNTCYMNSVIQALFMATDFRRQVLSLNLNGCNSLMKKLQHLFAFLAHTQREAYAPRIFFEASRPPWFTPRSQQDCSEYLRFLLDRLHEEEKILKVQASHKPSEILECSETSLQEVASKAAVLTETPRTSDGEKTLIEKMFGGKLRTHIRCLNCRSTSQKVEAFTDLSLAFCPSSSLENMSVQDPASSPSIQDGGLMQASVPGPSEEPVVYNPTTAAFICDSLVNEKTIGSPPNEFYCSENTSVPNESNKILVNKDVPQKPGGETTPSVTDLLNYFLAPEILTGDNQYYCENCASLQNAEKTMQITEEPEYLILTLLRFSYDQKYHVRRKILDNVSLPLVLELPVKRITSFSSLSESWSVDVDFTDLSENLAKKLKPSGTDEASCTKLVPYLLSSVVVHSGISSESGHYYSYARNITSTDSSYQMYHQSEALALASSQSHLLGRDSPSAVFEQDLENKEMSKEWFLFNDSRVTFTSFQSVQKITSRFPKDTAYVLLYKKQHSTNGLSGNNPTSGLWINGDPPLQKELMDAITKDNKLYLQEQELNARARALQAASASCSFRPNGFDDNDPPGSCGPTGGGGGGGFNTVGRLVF
Outline: as §1

[4] = target: T3, USP39 (UniProt Q53GS9)
T3 sequence (whole entry): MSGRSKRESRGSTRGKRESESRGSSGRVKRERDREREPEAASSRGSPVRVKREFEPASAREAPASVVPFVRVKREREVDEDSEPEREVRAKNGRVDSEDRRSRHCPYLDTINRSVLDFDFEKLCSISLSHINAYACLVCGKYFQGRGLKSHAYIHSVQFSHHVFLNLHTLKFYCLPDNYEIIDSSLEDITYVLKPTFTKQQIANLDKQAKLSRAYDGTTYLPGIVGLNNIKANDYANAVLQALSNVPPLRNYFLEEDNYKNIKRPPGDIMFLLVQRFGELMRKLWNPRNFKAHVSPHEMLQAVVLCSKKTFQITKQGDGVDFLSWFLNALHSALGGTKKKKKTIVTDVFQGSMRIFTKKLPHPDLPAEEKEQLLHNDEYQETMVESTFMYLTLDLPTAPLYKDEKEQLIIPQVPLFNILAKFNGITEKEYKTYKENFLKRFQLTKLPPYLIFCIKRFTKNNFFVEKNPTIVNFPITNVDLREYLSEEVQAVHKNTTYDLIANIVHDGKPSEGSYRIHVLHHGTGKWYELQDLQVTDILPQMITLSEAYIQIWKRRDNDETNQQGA
Outline: as §1

[5] = target: T4, USP4 (UniProt Q13107)
T4 sequence (whole entry): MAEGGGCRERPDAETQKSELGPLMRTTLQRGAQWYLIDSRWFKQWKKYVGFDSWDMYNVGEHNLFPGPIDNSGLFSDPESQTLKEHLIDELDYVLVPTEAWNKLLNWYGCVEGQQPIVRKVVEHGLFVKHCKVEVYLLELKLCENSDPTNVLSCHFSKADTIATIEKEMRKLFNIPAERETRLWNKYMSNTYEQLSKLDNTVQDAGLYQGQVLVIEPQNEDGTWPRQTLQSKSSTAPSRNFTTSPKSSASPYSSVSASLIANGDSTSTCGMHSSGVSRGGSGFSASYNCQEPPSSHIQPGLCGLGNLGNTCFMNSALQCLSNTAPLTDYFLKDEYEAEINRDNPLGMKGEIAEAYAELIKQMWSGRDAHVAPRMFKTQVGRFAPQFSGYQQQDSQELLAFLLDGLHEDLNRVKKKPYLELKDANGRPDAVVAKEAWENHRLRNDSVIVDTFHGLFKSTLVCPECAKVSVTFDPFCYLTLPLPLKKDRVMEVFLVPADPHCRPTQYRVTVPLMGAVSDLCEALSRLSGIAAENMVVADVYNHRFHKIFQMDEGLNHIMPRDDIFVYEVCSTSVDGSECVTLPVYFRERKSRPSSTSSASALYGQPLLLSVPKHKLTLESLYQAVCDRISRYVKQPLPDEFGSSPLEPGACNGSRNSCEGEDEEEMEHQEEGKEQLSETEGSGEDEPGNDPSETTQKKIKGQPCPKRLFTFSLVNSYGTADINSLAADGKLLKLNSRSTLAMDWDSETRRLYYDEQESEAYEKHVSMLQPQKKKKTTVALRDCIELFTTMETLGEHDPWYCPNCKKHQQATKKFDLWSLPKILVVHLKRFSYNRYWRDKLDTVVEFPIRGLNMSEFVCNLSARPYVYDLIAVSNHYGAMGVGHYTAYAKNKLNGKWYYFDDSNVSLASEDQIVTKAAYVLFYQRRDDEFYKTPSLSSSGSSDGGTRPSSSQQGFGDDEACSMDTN
Outline: as §1

Measured: log2 ratio of Biotin-Ahx-Ub-VS probe labelling

CCN(C(=O)CCl)C1CCS(=O)(=O)C1 (stereo not given)
inactive: [1] -0.11 | [2] -0.152 | [3] -0.0197 | [4] -0.0969 | [5] 0.159
